# Among all 69,000 compounds or so, about 1,000 (1.4%) showed an effect of 50% or more. The entries come from a sample that favours strong results as a whole.
# Test system: Leishmania donovani
# Assay: Leishmania intramacrophage assay
# Assay type: functional, organism-based
# Design: scale not given: in the data most compounds retested in dose-response had high values
smiles,measurement,setting,value
CCOCc1cncc2c1CCN(C(=O)c1cscn1)C2.O=C(O)C(F)(F)F,Percent Effect,"30.3 µM, […]",5.62%
Cc1ccc(C(=O)NC2CCN(C(C)C)C2)c(=O)[nH]1 (stereo unspecified),Percent Effect,"30.3 µM, […]",39.11%
Cc1ccc(C(=O)NC2CCN(S(C)(=O)=O)CC2)c(=O)[nH]1,Percent Effect,"30.3 µM, […]",59.71%
Cc1ccc(C(=O)NC2CCCN(S(C)(=O)=O)C2)c(=O)[nH]1 (stereo unspecified),Percent Effect,"30.3 µM, […]",4.219%
CNC(=O)C1CN(c2cc(C)ncn2)CCN1Cc1ccccc1 (stereo unspecified),Percent Effect,"30.3 µM, […]",-5.457%
CCOC(=O)N1CCN(C(=O)c2cc(-c3ccc(C)cc3)on2)CC1,Percent Effect,"30.3 µM, […]",67.95%
CCOC(=O)N1CCN(C(=O)c2cc(-c3ccc(Cl)cc3Cl)on2)CC1,Percent Effect,"30.3 µM, […]",18.25%
CCOC(=O)N1CCN(C(=O)c2cc(-c3ccccc3F)on2)CC1,Percent Effect,"30.3 µM, […]",-28.98%
Cn1cc(C(=O)N2CC[C@@H]3[C@@H]2CCN3c2ncc(F)cn2)cn1.O=C(O)C(F)(F)F,Percent Effect,"30.3 µM, […]",4.387%
Cc1ccsc1CNC(=O)c1ccc(N2CCOC2=O)cc1,Percent Effect,"30.3 µM, […]",-0.1452%
COc1cccc(COC(C)C(=O)N(C)Cc2nnc3n2CCC3)c1 (stereo unspecified),Percent Effect,"30.3 µM, […]",-15.17%
Cc1cc(C(=O)NC(COCC(C)C)c2ccco2)no1 (stereo unspecified),Percent Effect,"30.3 µM, […]",10.39%
CCNc1ncc(CN(CCN(C)C)Cc2ccc(C)s2)cn1,Percent Effect,"30.3 µM, […]",7.089%
COc1ncc(CN(CCN(C)C)Cc2ccc(C)s2)cn1,Percent Effect,"30.3 µM, […]",1.942%
CCc1ccc(CN(CCN(C)C)Cc2ccc(C)s2)nc1,Percent Effect,"30.3 µM, […]",60.62%
CN(C)C(=O)COCC1CN(Cc2ccoc2)Cc2ncn(C)c21.O=C(O)C(F)(F)F.O=C(O)C(F)(F)F (stereo unspecified),Percent Effect,"30.3 µM, […]",13.81%
O=C(NCC(F)(F)F)c1ccncc1,Percent Effect,"30.3 µM, […]",80.67%
O=C(NCC(F)(F)C(F)F)c1cccnc1,Percent Effect,"30.3 µM, […]",3.821%
O=C(NCC(F)(F)C(F)F)c1ccncc1,Percent Effect,"30.3 µM, […]",-13.6%
CCC(C)N(Cc1cccnc1)Cc1cc2c(cc1Cl)OCO2 (stereo unspecified),Percent Effect,"30.3 µM, […]",69.06%
CCC(C)N(Cc1cccnc1)Cc1ccc2c(c1)OCCO2 (stereo unspecified),Percent Effect,"30.3 µM, […]",27.15%
CCC(C)N(Cc1cccnc1)Cc1cc2c(cc1OC)OCO2 (stereo unspecified),Percent Effect,"30.3 µM, […]",16.2%
CC(C)CN1C(=O)CC(N2CCN(c3ccc(F)cc3)CC2)C1=O (stereo unspecified),Percent Effect,"30.3 µM, […]",-25.93%
O=C(NC1CC1)c1nc(Cn2c(C(F)F)nc3ccccc32)no1,Percent Effect,"30.3 µM, […]",-15.36%
CC(C)NC(=O)c1nc(Cn2c(C(F)(F)F)nc3ccccc32)no1,Percent Effect,"30.3 µM, […]",55.95%
CC(C)NC(=O)c1nc(Cn2c(C(F)F)nc3ccccc32)no1,Percent Effect,"30.3 µM, […]",-22.55%
CCc1nnc2n1CCN(CC(O)c1ccc3c(c1)OCCO3)C2 (stereo unspecified),Percent Effect,30 µM,-7.197%
CN(C)S(=O)(=O)N1CCN(C(=O)OC(C)(C)C)CC12CCCCC2,Percent Effect,"30.3 µM, […]",5.768%
CC(C)(C)OC(=O)N1CCN(S(C)(=O)=O)C2(CCCCC2)C1,Percent Effect,"30.3 µM, […]",27.8%
CC(C)(C)OC(=O)N1CCN(S(=O)(=O)CCCC#N)C2(CCCCC2)C1,Percent Effect,"30.3 µM, […]",52.1%
CN1CCN(CC2(O)CCCN(S(=O)(=O)c3cn[nH]c3)CC2)CC1 (stereo unspecified),Percent Effect,"30.3 µM, […]",4.995%
Cc1ccc(CN2CCN(Cc3nccn3C)[C@H]3CS(=O)(=O)C[C@H]32)o1,Percent Effect,"30.3 µM, […]",16.96%
CC(C)n1cc(N2Cc3nc(N4CCOCC4)ncc3C2=O)cn1,Percent Effect,"30.3 µM, […]",32.93%
CCn1cc(N2Cc3nc(N4CCOCC4)ncc3C2=O)cn1,Percent Effect,"30 µM, 30.03 µM",-6.754%
Cn1cc(N2Cc3nc(N4CCOCC4)ncc3C2=O)cn1,Percent Effect,"30.3 µM, […]",59.37%
CN(C)Cc1ccc(C(N)=O)cc1NC(=O)c1cccc(C#N)c1,Percent Effect,"30.3 µM, […]",0.5381%
CC(=O)N1CCC(Cc2cccc(-c3ccnn3C)n2)CC1,Percent Effect,"30.3 µM, […]",7.143%
CN(CCNC(=O)Nc1cnn(C)c1)Cc1ccc(F)cc1,Percent Effect,"30.3 µM, […]",-44.73%
CN(CCNC(=O)Nc1ccn(C)n1)Cc1ccc(F)cc1,Percent Effect,"30.3 µM, […]",-20.54%
CN(CCNC(=O)Nc1nccs1)Cc1ccc(F)cc1,Percent Effect,"30.3 µM, […]",53.32%
CCSCc1cccc(NC2CCN(C)C2=O)c1 (stereo unspecified),Percent Effect,"30.3 µM, […]",-1.156%
COCCCN(C)c1cc(C(F)(F)F)nc(-c2cccnc2)n1,Percent Effect,"30.3 µM, […]",1.301%
Cl.c1ccc(-c2ccc(C3CNCCO3)nc2)cc1 (stereo unspecified),Percent Effect,"30 µM, 30.03 µM",21.61%
CCNC(=O)N(Cc1ccoc1)C1CCCCC1,Percent Effect,"30.3 µM, […]",-8.85%
COc1cc(CSc2nnc(N)n2C2CC2)ccc1SC,Percent Effect,"30.3 µM, […]",3.668%
CC(C)(C)c1ncc(C(=O)N2CCC(N3CCSCC3)CC2)c(O)n1,Percent Effect,"30.3 µM, […]",-1.593%
NC(=O)C(CNC(=O)Cc1ccsc1)Cc1ccc(F)cc1 (stereo unspecified),Percent Effect,"30.3 µM, […]",32.76%
NC(=O)C(CNC(=O)Cc1ccc(F)cc1)Cc1ccc(F)cc1 (stereo unspecified),Percent Effect,"30 µM, 30.03 µM",16.98%
Cc1ccc(CC(=O)NCC(Cc2ccc(F)cc2)C(N)=O)cn1 (stereo unspecified),Percent Effect,"30.3 µM, […]",53.64%
CSc1ncnc(NCc2cccs2)c1C#N,Percent Effect,"30.3 µM, […]",10.2%
COCCCN1Cc2cccc(NC(=O)c3ccccc3C)c2C1,Percent Effect,"30.3 µM, […]",-0.887%
